# Targets with a hit are over-represented here; the source holds about 7,900 in all. About 0.6% of all pairs of compound and target were hits. A number with no mark means an inactive call.
# Assays:
# Experiment in all cases: log2 fold change, soluble protein after heating vs DMSO (PISA); higher = thermal stabilisation; K562 cells, 10 uM, 30 min; active = over 0.2 and 3.5 SD of the protein, either way, in both replicates (recomputed)
# [1] = compound: CC[C@@H]1C(=O)N(C)c2cnc(Nc3ccc(C(=O)NC4CCN(C)CC4)cc3OC)nc2N1C1CCCC1
# In short: (§1)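 Aliquots of K562 cells (2×10^6 cells/mL) treated with 10 μM compound for 30 min were heated for 3 min over 48°C-58°C. After pooling and extraction in PBS with 0.5% NP-40 at 4°C, soluble protein from a 21,000xg, 90 min spin was quantified by TMTpro 16plex LC-MS/MS with channel sums equalised. Thermal stability is expressed against control samples, from duplicates, as a log2 fold change.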
# [2] = compound: CC[C@@H]1C(=O)N(C)c2cnc(Nc3ccc(C(=O)N[C@H]4CC[C@H](N5CCN(CC6CC6)CC5)CC4)cc3OC)nc2N1C(C)C [volasertib]
# In short: as §1
# [3] = compound: CC[C@H](C)N1C=C(C2=C(C=C(C=C21)C3=CN=C(C=C3)N4CCNCC4)C(=O)NCC5=C(C=C(NC5=O)C)C)C
# In short: as §1
# [4] = compound: CC[C@H](C)[C@@H](C(=O)N[C@@H]([C@@H](C)O)C(=O)N[C@@H](CC(C)C)C(=O)[C@]1(CO1)C)NC(=O)[C@H]([C@@H](C)CC)N(C)C(=O)C [epoxomicin]
# In short: as §1
# [5] = compound: CCn1c(C(=O)N(C2CC2)C2CC2)cc2c3c(ncn3C)c(Nc3cc(C)n(C)n3)nc21
# In short: as §1
# [6] = compound: CCn1cc(-c2ccnc3[nH]c(-c4cccc(CN(C)C)c4)cc23)c(-c2ccc(NC(=O)N(C)C)cc2)n1
# In short: as §1
# [7] = compound: CN(C)CC(=O)Nc1ccc2[nH]c(=O)c3ccccc3c2c1
# In short: as §1
# [8] = compound: CN(CCOC1=CC=C(C=C1)C[C@H]2C(=O)NC(=O)S2)C3=CC=CC=N3 (racemic) [rosiglitazone]
# In short: as §1
# [9] = compound: CN1C2=C(C3=C1C(=O)N(N=C3)CC4=CC(=CC=C4)N)SC(=C2)S(=O)C
# In short: as §1
# [10] = compound: CN1CCC(CNc2ccc3ncc(-c4cccc(OC(F)(F)F)c4)n3n2)CC1
# In short: as §1
# Sequence of UniProt Q9P287 (Q9P287 whole entry, looked up): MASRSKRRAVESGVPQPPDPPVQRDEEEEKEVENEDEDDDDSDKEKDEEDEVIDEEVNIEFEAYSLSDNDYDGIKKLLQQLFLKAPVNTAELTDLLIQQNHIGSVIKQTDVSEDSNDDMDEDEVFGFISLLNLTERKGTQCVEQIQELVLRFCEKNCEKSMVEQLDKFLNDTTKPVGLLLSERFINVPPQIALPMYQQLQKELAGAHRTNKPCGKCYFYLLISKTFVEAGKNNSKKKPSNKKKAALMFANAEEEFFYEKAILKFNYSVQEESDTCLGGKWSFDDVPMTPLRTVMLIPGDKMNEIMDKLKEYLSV
# Sequence of UniProt P56385 (P56385 whole entry, looked up): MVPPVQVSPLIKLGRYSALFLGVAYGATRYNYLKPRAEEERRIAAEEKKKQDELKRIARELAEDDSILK
# Sequence of UniProt O60566 (O60566 whole entry, looked up): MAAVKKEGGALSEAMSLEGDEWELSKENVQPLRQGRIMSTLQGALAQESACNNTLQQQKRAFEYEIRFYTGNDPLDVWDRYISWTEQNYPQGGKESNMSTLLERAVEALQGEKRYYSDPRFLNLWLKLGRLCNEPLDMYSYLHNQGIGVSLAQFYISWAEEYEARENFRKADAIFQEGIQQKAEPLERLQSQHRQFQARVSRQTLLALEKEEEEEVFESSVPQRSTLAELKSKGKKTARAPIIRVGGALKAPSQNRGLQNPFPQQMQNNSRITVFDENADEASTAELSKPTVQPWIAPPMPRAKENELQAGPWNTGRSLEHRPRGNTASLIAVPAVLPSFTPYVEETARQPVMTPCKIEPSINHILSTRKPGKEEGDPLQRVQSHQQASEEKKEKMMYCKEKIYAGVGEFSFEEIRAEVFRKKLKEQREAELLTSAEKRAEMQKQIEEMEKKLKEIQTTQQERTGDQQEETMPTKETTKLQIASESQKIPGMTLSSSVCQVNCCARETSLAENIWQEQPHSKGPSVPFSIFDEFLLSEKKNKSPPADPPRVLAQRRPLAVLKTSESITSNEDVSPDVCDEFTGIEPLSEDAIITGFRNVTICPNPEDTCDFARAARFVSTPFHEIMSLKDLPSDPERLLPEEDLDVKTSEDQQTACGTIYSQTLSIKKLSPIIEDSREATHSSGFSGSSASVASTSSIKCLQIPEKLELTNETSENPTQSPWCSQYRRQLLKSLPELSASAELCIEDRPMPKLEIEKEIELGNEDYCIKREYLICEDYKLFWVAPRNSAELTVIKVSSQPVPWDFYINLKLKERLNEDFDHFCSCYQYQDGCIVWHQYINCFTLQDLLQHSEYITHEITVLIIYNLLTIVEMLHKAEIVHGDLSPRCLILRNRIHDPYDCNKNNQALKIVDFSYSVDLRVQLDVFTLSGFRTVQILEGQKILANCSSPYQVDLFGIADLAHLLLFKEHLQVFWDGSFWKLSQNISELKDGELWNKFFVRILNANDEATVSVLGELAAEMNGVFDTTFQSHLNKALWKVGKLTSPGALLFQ
# Sequence of UniProt P55957 (P55957 whole entry, looked up): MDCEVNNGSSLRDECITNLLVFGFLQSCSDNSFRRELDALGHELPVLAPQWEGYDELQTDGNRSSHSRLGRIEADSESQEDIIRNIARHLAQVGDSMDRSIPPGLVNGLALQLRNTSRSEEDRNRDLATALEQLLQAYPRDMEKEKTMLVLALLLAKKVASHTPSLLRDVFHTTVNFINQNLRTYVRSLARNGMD
# Sequence of UniProt P08243 (P08243 whole entry, looked up): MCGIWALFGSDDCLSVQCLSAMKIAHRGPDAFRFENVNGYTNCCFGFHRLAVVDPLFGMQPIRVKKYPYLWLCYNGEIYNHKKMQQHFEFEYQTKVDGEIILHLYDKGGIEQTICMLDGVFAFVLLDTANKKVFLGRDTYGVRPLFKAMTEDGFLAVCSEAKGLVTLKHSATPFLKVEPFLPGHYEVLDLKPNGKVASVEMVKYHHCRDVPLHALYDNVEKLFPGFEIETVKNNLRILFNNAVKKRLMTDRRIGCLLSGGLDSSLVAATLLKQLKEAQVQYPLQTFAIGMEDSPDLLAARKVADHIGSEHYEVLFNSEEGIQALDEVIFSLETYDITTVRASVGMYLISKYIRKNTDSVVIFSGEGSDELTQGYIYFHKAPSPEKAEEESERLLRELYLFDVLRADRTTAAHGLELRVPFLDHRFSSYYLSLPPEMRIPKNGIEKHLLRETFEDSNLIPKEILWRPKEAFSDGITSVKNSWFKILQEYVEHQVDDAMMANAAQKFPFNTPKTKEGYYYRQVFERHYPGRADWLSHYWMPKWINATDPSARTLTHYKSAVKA
# Sequence of UniProt Q9Y6E2 (Q9Y6E2 whole entry, looked up): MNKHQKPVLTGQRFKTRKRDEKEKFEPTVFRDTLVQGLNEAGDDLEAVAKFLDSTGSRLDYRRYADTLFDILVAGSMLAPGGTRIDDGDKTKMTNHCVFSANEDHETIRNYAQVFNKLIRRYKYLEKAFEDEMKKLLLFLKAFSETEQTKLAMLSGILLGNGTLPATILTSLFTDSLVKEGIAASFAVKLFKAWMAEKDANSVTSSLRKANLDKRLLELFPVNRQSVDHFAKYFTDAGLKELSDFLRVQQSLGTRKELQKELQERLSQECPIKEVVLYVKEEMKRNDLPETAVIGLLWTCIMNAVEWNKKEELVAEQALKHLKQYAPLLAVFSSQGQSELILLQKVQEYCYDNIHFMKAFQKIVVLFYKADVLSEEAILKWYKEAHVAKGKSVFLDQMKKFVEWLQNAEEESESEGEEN
# Sequence of UniProt Q9Y6H3 (Q9Y6H3 whole entry, looked up): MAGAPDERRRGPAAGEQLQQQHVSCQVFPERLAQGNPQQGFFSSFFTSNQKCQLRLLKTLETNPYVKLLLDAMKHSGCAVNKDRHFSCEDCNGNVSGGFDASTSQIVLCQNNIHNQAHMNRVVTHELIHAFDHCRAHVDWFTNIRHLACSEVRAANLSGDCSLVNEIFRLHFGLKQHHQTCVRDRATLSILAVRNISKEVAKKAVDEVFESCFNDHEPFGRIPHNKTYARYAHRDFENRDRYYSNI
# Sequence of UniProt Q02252 (Q02252 whole entry, looked up): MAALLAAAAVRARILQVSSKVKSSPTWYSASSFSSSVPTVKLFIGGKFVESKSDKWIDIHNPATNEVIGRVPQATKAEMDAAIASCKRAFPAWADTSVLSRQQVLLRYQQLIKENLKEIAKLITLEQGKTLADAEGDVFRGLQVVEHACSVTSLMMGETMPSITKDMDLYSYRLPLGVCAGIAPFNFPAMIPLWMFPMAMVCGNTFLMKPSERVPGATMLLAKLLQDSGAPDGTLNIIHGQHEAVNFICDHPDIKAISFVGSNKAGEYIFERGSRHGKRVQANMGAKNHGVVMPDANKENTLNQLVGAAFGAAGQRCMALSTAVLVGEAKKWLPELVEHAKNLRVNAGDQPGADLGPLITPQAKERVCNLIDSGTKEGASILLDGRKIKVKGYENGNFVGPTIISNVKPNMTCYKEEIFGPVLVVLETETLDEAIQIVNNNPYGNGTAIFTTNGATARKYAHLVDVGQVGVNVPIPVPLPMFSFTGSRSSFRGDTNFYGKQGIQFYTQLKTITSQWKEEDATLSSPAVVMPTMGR
# Sequence of UniProt Q86UU0 (Q86UU0 whole entry, looked up): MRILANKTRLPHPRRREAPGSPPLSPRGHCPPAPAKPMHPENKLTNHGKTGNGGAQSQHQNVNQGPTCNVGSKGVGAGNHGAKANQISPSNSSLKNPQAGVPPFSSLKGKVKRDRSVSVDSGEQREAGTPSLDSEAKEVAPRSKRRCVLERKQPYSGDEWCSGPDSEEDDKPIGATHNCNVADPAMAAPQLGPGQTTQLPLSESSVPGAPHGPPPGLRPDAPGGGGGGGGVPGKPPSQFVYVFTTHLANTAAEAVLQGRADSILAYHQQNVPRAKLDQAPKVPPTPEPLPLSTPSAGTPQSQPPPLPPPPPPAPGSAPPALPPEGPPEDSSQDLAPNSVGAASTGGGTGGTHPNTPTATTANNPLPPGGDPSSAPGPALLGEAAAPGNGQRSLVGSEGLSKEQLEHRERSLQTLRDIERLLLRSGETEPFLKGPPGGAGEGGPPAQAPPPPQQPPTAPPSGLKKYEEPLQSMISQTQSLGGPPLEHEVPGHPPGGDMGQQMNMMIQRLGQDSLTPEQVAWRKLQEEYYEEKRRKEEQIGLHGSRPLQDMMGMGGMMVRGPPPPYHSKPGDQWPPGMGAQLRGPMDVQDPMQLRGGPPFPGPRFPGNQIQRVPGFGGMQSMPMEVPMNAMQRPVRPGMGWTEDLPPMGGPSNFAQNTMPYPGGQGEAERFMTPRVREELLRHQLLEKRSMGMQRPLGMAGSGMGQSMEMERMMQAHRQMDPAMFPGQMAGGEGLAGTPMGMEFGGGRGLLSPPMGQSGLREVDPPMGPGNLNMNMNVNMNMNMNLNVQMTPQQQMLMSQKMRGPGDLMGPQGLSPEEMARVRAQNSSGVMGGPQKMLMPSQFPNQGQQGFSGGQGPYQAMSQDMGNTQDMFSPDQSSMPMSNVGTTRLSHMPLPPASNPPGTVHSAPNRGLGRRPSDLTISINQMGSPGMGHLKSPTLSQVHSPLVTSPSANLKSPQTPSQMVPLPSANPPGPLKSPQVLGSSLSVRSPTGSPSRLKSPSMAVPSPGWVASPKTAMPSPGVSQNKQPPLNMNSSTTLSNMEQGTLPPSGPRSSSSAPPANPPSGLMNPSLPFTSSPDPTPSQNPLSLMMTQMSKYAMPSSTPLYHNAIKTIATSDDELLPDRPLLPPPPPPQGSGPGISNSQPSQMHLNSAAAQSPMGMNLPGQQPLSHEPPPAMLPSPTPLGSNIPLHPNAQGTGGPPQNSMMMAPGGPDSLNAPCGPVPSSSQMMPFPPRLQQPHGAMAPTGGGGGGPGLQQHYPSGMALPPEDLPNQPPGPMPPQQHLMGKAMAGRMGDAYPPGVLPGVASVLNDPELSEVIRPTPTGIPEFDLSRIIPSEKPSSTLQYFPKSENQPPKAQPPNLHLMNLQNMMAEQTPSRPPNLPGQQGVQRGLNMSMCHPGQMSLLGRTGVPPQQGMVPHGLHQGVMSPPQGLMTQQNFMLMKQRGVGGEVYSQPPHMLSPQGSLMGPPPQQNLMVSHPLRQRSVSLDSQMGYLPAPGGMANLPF
# Sequence of UniProt Q8WUW1 (Q8WUW1 whole entry, looked up): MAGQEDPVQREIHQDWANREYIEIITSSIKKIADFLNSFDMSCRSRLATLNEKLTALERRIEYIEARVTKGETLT
Target,log2 fold change [1],log2 fold change [2],log2 fold change [3],log2 fold change [4],log2 fold change [5],log2 fold change [6],log2 fold change [7],log2 fold change [8],log2 fold change [9],log2 fold change [10]
ARMC8 (UniProt Q8IUR7),-0.055,-0.14,0.053,-0.008,-0.005,0.003,-0.007,-0.029,0.053,0.043
ATG9A (UniProt Q7Z3C6),-0.019,-0.326 (active),0.027,-0.007,0.002,-0.06,0.018,0.008,0.058,-0.118
AARS2 (UniProt Q5JTZ9),0.001,-0.199,0.023,0.023,-0.015,-0.05,0.031,0.054,-0.062,-0.312 (active)
BZW2 (UniProt Q9Y6E2),-0.193,-0.367 (active),0.042,0.043,-0.019,-0.016,0.02,0.046,-0.037,-0.298 (active)
ASNS (UniProt P08243),-0.01,0.015,0.008,0.021,0.008,-0.051,-0.008,0.003,-0.064,-0.037
BAIAP2 (UniProt Q9UQB8),-0.045,-0.089,0.082,0.14,-0.011,-0.05,-0.019,0.038,-0.015,-0.142
ATP12A isoform 2 (UniProt P54707),0.081,0,-0.029,0.013,0.04,-0.031,-0.047,0.015,-0.085,0.242 (active)
ALKBH5 (UniProt Q6P6C2),0.08,0.109,0.01,-0.033,-0.112,-0.058,-0.058,-0.015,-0.011,0.041
BCCIP (UniProt Q9P287),-0.009,-0.047,-0.005,0.092,-0.04,0.033,0.019,0.042,0.047,-0.043
BCL9L (UniProt Q86UU0),0,0.036,0.044,0.038,0.04,-0.024,-0.003,0.088,-0.023,-0.019
BRK1 isoform 2 (UniProt Q8WUW1),0.074,-0.021,-0.02,0.497 (active),0.021,-0.009,0.031,0.011,-0.053,0.137
ATP23 (UniProt Q9Y6H3),-0.007,0.004,-0.078,0.016,0.059,0.055,-0.045,-0.011,-0.087,-0.478 (active)
ALDH6A1 (UniProt Q02252),0.06,-0.011,-0.059,0,0.028,-0.06,-0.033,0.093,-0.068,-0.004
ASH2L (UniProt Q9UBL3),-0.117,-0.327 (active),0.079,0.041,-0.017,-0.012,-0.003,-0.004,0.001,-0.012
AMFR (UniProt Q9UKV5),-0.205,-0.215,0.044,0.049,-0.059,0,-0.007,0.022,0.01,-0.055
ABHD17A isoform 2 (UniProt Q96GS6),-0.072,-0.172,-0.084,-0.057,-0.058,-0.17,-0.067,0.009,-0.015,-0.377 (active)
ATP6V1C1 (UniProt P21283),0.027,-0.196,0.066,0.064,-0.022,-0.282 (active),-0.008,0.032,0.069,0.377 (active)
B4GALT1 (UniProt P15291),-0.324 (active),-0.571 (active),0.033,0.051,0.041,-0.048,-0.03,0.072,-0.081,-0.28 (active)
BTAF1 (UniProt O14981),-0.087,-0.265 (active),0.061,0.086,-0.047,-0.07,0.027,-0.042,-0.055,-0.09
BID isoform 2 (UniProt P55957),0.013,-0.196,-0.022,-0.036,-0.022,0.045,0.042,0.001,-0.068,-0.048
ALDH9A1 isoform 3 (UniProt P49189),0,-0.003,-0.048,0.011,0.003,-0.025,-0.01,-0.004,-0.065,-0.027
ARF4 (UniProt P18085),0.064,0.094,0.009,0.112,-0.008,0.014,0.041,-0.033,-0.076,0.097
BUB1B isoform 3 (UniProt O60566),-0.127,-0.66 (active),0.056,0.02,-0.055,0.043,0.065,0.089,0.013,-0.078
ATRN (UniProt O75882),0.029,-0.094,-0.019,0.063,-0.1,0.004,-0.01,-0.096,0.095,0.121
ATP5IF1 (UniProt Q9UII2),-0.149,0.141,-0.078,-0.041,0.021,0.013,-0.13,-0.02,-0.04,0.037
ATP5ME (UniProt P56385),0.004,0.038,-0.048,0.075,-0.002,0.002,-0.054,-0.013,0.018,0.069
BPHL (UniProt Q86WA6),0.013,-0.005,0.065,0.005,0.027,-0.017,-0.07,0.041,0.017,0.063
ACSL5 isoform 3 (UniProt Q9ULC5),-0.013,-0.088,0.029,0.005,0.03,-0.068,-0.084,-0.009,-0.216,-0.361 (active)
AKR1C2 (UniProt P52895),0.27,0.087,0.03,-0.139,-0.039,0.002,-0.006,-0.001,0.568 (active),-0.016
AGPAT5 (UniProt Q9NUQ2),-0.169,-0.281 (active),-0.068,0.007,0.023,-0.13,0,0.01,-0.067,-0.25

# From the supplement of paper PMC10849652
